Most compounds without a hit are left out; they make up all but 5.9% or so of the library.
KB-V1 cytotox – kills drug-selected multidrug resistant KB-V1 cells. Potency, µM (doses to about 46.1 µM), most hits filed as cytotoxic. KB-V1 MDR cells viability, CellTiter-Glo, 72 h. 400,000 tested, 3.4% active; further: on the % scale 0 is the no-effect control and ±100 the full control effect; nearly all actives have a fitted effect of over 60% in size
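KB-V1 MDR subline cells in DMEM (phenol-red free, 10% FBS) exposed to compounds in qHTS concentration series for 72 h at 37 degrees C. Viability read by CellTiter-Glo luminescence; concentration-effect curves fitted after normalization and correction.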
S2 tox – viability counter-screen for ATXN expression inhibitors; S2 cells (HEK-293 line with an ATXN2-luciferase reporter) viability, CellTiter-Fluor protease fluorescence, 24 h; Potency, µM (highest dose often 56.7 µM), usual class: cytotoxic; 400,000 tested, 0.49% active; AID 651635; further: nearly all actives have a fitted effect of over 40% in size
HepG2 viability – kills HepG2 cells in TGF-b inhibitor counter-screen | AID 588856 | HepG2 CAGA-GFP viability, ATP luminescence, 18 h | Potency, µM (doses to about 46.1 µM), without a hit: at the top dose activity change, negative = cytotoxicity, most hits filed as cytotoxic | 410,000 tested, 0.76% active
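HepG2 CAGA-GFP cells (1000/well, DMEM with 1% FBS) received compound, then TGF-beta at 500 pg/mL final, and were incubated 18 hours at 37 degrees C. Viability was read by CellTiter-Glo luminescence. Media-only wells were set as complete cell-killing and DMSO as no toxicity.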
KB-3-1 tox – KB-3-1 parental cell cytotoxicity; KB-3-1 viability, CellTiter-Glo ATP luminescence, 72 h; Potency, µM (top dose mostly 46.1 µM), most hits filed as cytotoxic; 400,000 tested, 1.4% active; AID 1347075; further: on the % scale 0 is the no-effect control and ±100 the full control effect; nearly all actives have a fitted effect of over 60% in size
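72 h, 37 °C compound treatment of KB-3-1 parental cells; CellTiter-Glo added, 10 min, luminescence read. Data corrected against DMSO-only plates and normalized before curve fitting.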
TGFb inhibitor – TGF-b pathway inhibition; HepG2 CAGA-GFP TGF-b/SMAD3 reporter, GFP fluorescence, 18 h; TGF-beta stimulated, 500 pg/mL final; Potency, µM (series often up to 46.1 µM), without a hit: at the highest dose activity, negative = inhibition, hits mostly inhibitors; 410,000 tested, 1.2% active; AID 588855; further: on the % scale 0 is the no-effect control and ±100 the full control effect; nearly all actives have a fitted effect of over 65% in size
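Read-out: total well GFP (ex488/em500-530) summed from mean per-cell fluorescence. Cells: HEPG2 CAGA-GFP, 1% FBS DMEM, 18 h at 37 degrees C with 500 pg/mL final TGF-beta. Unstimulated wells served as the full-inhibition control; stimulated DMSO wells = 0%.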
ATXN2 expr inh – ATXN2 expression inhibition; HEK-293 ATXN2-luciferase reporter, luminescence, 24 h; Potency, µM (highest dose often 57 µM), for the others: at the highest dose activity change, negative = inhibition, actives largely listed as inhibitors; 360,000 tested, 0.72% active; further: on the % scale 0 is the no-effect control and ±100 the full control effect; nearly all actives have a fitted effect of over 55% in size
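qHTS (up to 57 uM final) was run with 24 h compound exposure of reporter cells at 37 °C. Each well was multiplexed: SteadyGlo luminescence measured ATXN2-luciferase expression after a fluorogenic Gly-Phe-AFC viability readout (25 uM final).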
Active calls of the source: *. The call rests on the fitted dose curve; in most records, active means well fitted curve in the direction sought with a large enough effect; inconclusive means small, poorly fitted or top-dose-only effect, or another doubt; inactive means no such curve, though single readings can be large; an effect the other way counts as inactive or inconclusive. Potency means the concentration at half of the fitted maximal effect.

`Cc1ccc(S(=O)(=O)c2ncccc2[N+](=O)[O-])cc1` gave KB-V1 cytotox inconclusive, S2 tox 5µM*, HepG2 viability -12%, KB-3-1 tox inconclusive and TGFb inhibitor 2.5µM*.
For O=C(NCCc1ccc(Cl)cc1)c1cc(-c2ccccc2)n[nH]1 the results were KB-V1 cytotox inactive, S2 tox inactive, HepG2 viability -35%, KB-3-1 tox inactive, TGFb inhibitor 0% and ATXN2 expr inh -29%.
`COc1ccc(OCCn2cc(C=O)c3ccccc32)cc1` gave KB-V1 cytotox inactive, S2 tox inactive, HepG2 viability -50%, KB-3-1 tox inactive, TGFb inhibitor 7.9µM* and ATXN2 expr inh -25%.
For O=[N+]([O-])c1cccc(C2NCC(c3ccccc3Cl)c3c2[nH]c2ccccc32)c1 (stereo not given) the results were KB-V1 cytotox 16µM*, S2 tox inconclusive, HepG2 viability 34%, KB-3-1 tox inactive, TGFb inhibitor inconclusive and ATXN2 expr inh -15%.
COc1cccc(CN2C(=O)NC(C)(C3CCN(Cc4cccc(O)c4)CC3)C2=O)c1OC (stereo not given) was read as S2 tox inactive.
For COc1ccccc1-c1cc(C(=O)Nc2cc(C)n(Cc3ccc(Cl)cc3)n2)no1 the results were KB-V1 cytotox inactive, HepG2 viability -30%, KB-3-1 tox inactive, TGFb inhibitor 1% and ATXN2 expr inh inconclusive.
Cc1cccc(NC(=S)NC2CC3CCCC(C2)N3CC(C)C)c1C (stereo not given) was read as KB-V1 cytotox 21µM*, S2 tox inactive, HepG2 viability -110%, KB-3-1 tox inactive, TGFb inhibitor -7% and ATXN2 expr inh 5%.
Screening CCCc1nc2c3ccccc3ccn2c1Cc1cccc(Cl)c1 returned KB-V1 cytotox inactive, S2 tox 35µM*, HepG2 viability -38%, KB-3-1 tox inactive, TGFb inhibitor -73% and ATXN2 expr inh 2%.
COc1cc2c(cc1OC)C(C)N(C(=O)c1cccc([N+](=O)[O-])c1)CC2 (stereo not given) was read as KB-V1 cytotox inconclusive, S2 tox inactive, HepG2 viability -28%, KB-3-1 tox inactive, TGFb inhibitor -12% and ATXN2 expr inh 1%.
For CCOC(=O)C1CCCN(S(=O)(=O)c2ccc3[nH]c(=O)ccc3c2)C1 (stereo not given) the results were KB-V1 cytotox inactive, S2 tox inactive, HepG2 viability -47%, KB-3-1 tox inactive, TGFb inhibitor -7% and ATXN2 expr inh -5%.
`COC(=O)c1c(NC(=S)NNS(=O)(=O)c2ccc(OC)cc2OC)sc2c1CCCCCC2` gave S2 tox inactive, HepG2 viability -38%, TGFb inhibitor inconclusive and ATXN2 expr inh 5%.
`O=C(Nc1cccc(Cl)c1)Nc1cccc(C(=O)O)c1` gave KB-V1 cytotox inactive, S2 tox inactive, HepG2 viability -22%, KB-3-1 tox inconclusive, TGFb inhibitor 1% and ATXN2 expr inh 3%.
O=C(c1cc2nc(-c3ccccc3)cc(-c3ccccc3)n2n1)N1CCN(C(=O)c2ccco2)CC1 was read as KB-V1 cytotox 21µM*, S2 tox inactive, HepG2 viability -16%, KB-3-1 tox inconclusive, TGFb inhibitor -32% and ATXN2 expr inh -38%.
Screening O=C1CCc2cc(S(=O)(=O)Nc3cc(F)cc(Cl)c3)c(F)cc2N1 returned KB-V1 cytotox inactive and KB-3-1 tox inactive.
`COc1ccccc1NC(=O)CN1C(=O)C(c2ccc(F)cc2)=NC1(C)C` gave HepG2 viability -14%.
`COc1ccc(OC)c(C(C(=O)NCc2ccco2)N(C(=O)Cn2nnc3ccccc32)C(C)C)c1` (stereo not given) gave KB-V1 cytotox inconclusive, S2 tox inactive, HepG2 viability 2%, KB-3-1 tox inactive, TGFb inhibitor 3% and ATXN2 expr inh -4%.
For O=C(NCC(c1ccccc1)c1ccccc1)c1nn(-c2ccccc2Cl)nc1CO the results were HepG2 viability -16% and TGFb inhibitor -13%.
NC(Cc1ccc(F)cc1)c1csc(Nc2cc(NCc3ccco3)ncn2)n1 (stereo not given) was read as KB-V1 cytotox inconclusive, S2 tox inconclusive, HepG2 viability -48%, KB-3-1 tox inactive, TGFb inhibitor inconclusive and ATXN2 expr inh 18µM*.
COc1ccc(CCn2c(C3CCCCC3)nc3c(c(=O)c4ccccc4n3C)c2=O)cc1 was read as KB-V1 cytotox 18µM*, S2 tox inconclusive, HepG2 viability -37%, KB-3-1 tox inconclusive and TGFb inhibitor inconclusive.
For CCOc1ccc(NC(=O)Cn2nnc(C(=O)OC)c2C(=O)OC)cc1 the results were KB-V1 cytotox inactive, S2 tox inactive, HepG2 viability -8%, KB-3-1 tox inactive, TGFb inhibitor -29% and ATXN2 expr inh -1%.
For O=C1[C@H](Cc2ccccc2)NCCCC[C@H](c2ccc(Cl)cc2)N1Cc1ccc(Cl)cc1 the results were KB-V1 cytotox inconclusive, S2 tox inconclusive, HepG2 viability -20%, KB-3-1 tox inconclusive, TGFb inhibitor inconclusive and ATXN2 expr inh -21%.
O=[N+]([O-])c1ccc(-c2nnc(-c3ccccc3)c(N3CCOCC3)n2)cc1 was read as KB-V1 cytotox 12µM*, S2 tox inactive, HepG2 viability 5%, KB-3-1 tox inactive, TGFb inhibitor -7% and ATXN2 expr inh -19%.
For COc1ccc(CNC(=O)Nc2nc(C(N)Cc3ccc(C(F)(F)F)cc3)cs2)cc1 (stereo not given) the results were KB-V1 cytotox inconclusive, S2 tox inactive, HepG2 viability -94%, KB-3-1 tox inconclusive, TGFb inhibitor 16µM* and ATXN2 expr inh inconclusive.
Screening Cc1cccc(-n2ncc3c(NCc4ccc5c(c4)OCO5)ncnc32)c1 returned KB-V1 cytotox inactive, HepG2 viability -2%, KB-3-1 tox inactive and TGFb inhibitor 19%.
Screening CCCCn1c(SCC(=O)Nc2nnc(CC)s2)nc2c1c(=O)n(C)c(=O)n2C returned KB-V1 cytotox 21µM*, S2 tox inactive, HepG2 viability -65%, KB-3-1 tox inactive, TGFb inhibitor -10% and ATXN2 expr inh 0%.
For N#CCCN1CCN(C(=S)c2ccc(-c3cc(Cl)ccc3Cl)o2)CC1 the results were KB-V1 cytotox 6.5µM*, S2 tox inconclusive, HepG2 viability -5%, KB-3-1 tox inactive, TGFb inhibitor -25% and ATXN2 expr inh -15%.
